# Screens: PubChem BioAssay, several laboratories
# In the library only some 4.2% were active in any assay of this set; here they are far more common.
# Hsp70 act – Hsp70 transcriptional activators, primary screen, cell-based, HeLa, Hsp70 promoter luciferase, luminescence, 10 µM. hit rate 0.04% among 200,000. activation, % at 10 µM. HeLa Hsp70 promoter luciferase reporter; scaled: vehicle 0, proteasome-inhibitor control 100%. AID 1203, 2008;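 active = activation above the mean across all tested compounds plus 3 SD, cutoff set per campaign, cut at about 5.5% in these data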;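 also: 100% = MG132 at 30 µM as the positive control and 0% = DMSO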
# S1P4 antagonist – S1P4 receptor antagonists, primary screen, cell-based | Sphingosine 1-phosphate receptor 4 (Homo sapiens), O95977 | hit rate 0.26% among 220,000 | AID 1510, 2009 | S1P4-expressing cells, antagonist mode, reporter read-out | inhibition, % at 4.98 µM; in the data active = inhibition above about 29%;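 also: 0% = wells stimulated with agonist and 100% = vehicle wells without agonist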
# Target sequence (O95977 whole entry, looked up): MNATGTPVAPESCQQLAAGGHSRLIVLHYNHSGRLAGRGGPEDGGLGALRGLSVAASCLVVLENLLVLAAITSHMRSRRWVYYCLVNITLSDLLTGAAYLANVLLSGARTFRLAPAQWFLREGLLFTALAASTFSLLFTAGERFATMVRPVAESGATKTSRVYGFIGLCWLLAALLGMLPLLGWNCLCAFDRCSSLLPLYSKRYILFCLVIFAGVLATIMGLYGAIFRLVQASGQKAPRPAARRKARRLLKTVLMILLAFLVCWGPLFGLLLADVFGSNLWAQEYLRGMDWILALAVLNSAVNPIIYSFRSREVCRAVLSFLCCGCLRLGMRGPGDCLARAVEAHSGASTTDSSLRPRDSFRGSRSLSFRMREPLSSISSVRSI
# S1P4 ag – S1P4 receptor agonists, primary screen, cell-based | activation, % at 4.98 µM | hit rate 0.35% among 220,000 | S1P4-expressing cell line, agonist reporter assay | Sphingosine 1-phosphate receptor 4 (Homo sapiens), O95977; in the data active = activation above about 11%;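 also: 0% = DMSO vehicle and 100% = reference agonist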
# CHOP inh – inhibitors of CHOP promoter induction, primary screen, cell-based, unfolded protein response, luciferase reporter; CHO-K1 CHOP-promoter luciferase, tunicamycin-induced, 15-18 h; inhibition, % at 10 µM; hit rate 3.8% among 220,000; AID 2732, 2010;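 active = compounds that reduced the stress-induced luciferase reporter signal by more than about 70% of percent inhibition, limit read from the data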;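 also: 0% = tunicamycin plus vehicle and 100% = wells without tunicamycin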
# CHOP inh conf – retest of CHOP induction inhibitors, confirmation, cell-based; CHO-CHOP promoter luciferase reporter, tunicamycin-induced, luminescence; shares compounds with CHOP inh; hit rate 45% among 2,100; inhibition, % at 10 µM;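 active = mean of three repeat readings of reporter signal inhibition above a set limit, cut at about 70% in these data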;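 also: 0% = tunicamycin plus vehicle and 100% = wells lacking tunicamycin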
# The depositor's hits bear a star; x = no result shown.
SMILES,Hsp70 act,S1P4 antagonist,S1P4 ag,CHOP inh,CHOP inh conf
COc1cccc(-c2cc(-c3cccnc3)nc(N)c2C#N)c1,x,-4.3,-0.2,6.1,x
O=C(Nc1ccc(F)cc1)N(CCCN1CCOCC1)Cc1cc2cc3c(cc2[nH]c1=O)OCCO3,0.1,-21.1,1.4,-14.7,x
CCCCC(=O)Nc1ccc(C(=O)NCCc2ccc(S(N)(=O)=O)cc2)cc1,-0.3,-28.0,0.1,-3.3,x
CC1=CC(C)(C)n2c(O)c(N=N)c3c(C)c(C)cc1c32,x,-6.1,-0.1,97.6*,10.0
CC1=CC(=O)C(C(C)C)=C/C1=N/OC(=O)c1cccc([N+](=O)[O-])c1,-0.2,-0.2,-0.9,49.2,x
O=C(Nc1ccc(S(=O)(=O)N2CCOCC2)cc1)c1ccc(CN2CCc3ccccc3C2)cc1,0.1,-19.8,0.5,101.0*,89.2*
Cc1ccc(C)c(NC(=O)/C(C#N)=C/c2cn(CC(=O)NCc3ccco3)c3ccccc23)c1,-0.4,-17.8,0.0,106.0*,58.1
CCCCCc1ccc(OCCOCCn2c[n+](C)c3ccccc32)c(CCCCC)c1,-0.3,-25.6,0.6,107.7*,122.1*
C/C(=N\Nc1nc2ccccc2[nH]1)c1ccc([N+](=O)[O-])cc1,x,1.0,0.0,102.3*,26.4
COc1ccc(OC)c2[nH]c(=O)c(CCNC(=O)C(C)C)cc12,-0.2,-6.8,0.5,20.8,x
NC(=O)CC1C(=O)N(c2ccc(F)cc2)C(=O)N1NC(=O)CCc1ccccc1 (stereo unspecified),-0.1,-14.9,0.8,16.0,x
CN1C(=O)CSC1=NCC12CC3CC(CC(C3)C1)C2,-0.3,2.1,-0.4,104.7*,6.8
Cc1ccc2c(c1)-c1c(ssc1=S)C(C)(C)N2C(=O)c1ccco1,0.0,-5.3,1.3,15.4,x
CC(C)(C)c1ccc(C2CC2C(=O)N/N=C\c2ccc[nH]2)cc1 (stereo unspecified),0.0,-3.6,1.4,104.8*,94.9*
CCOc1ccc(/C(=N\O)C(C)NO)cc1 (stereo unspecified),0.0,-13.3,1.1,103.9*,1.6
COc1ccc(CNC[C@@H](CCCCN(C)Cc2ccc(OC)cc2)N2C[C@H](c3ccccc3)N(CCc3ccc(Cl)c(Cl)c3)C(=O)C2=O)cc1,0.2,6.5,-0.6,104.7*,-131.1
Fc1ccc(CSc2nnc(Cc3sc(-c4ccccc4)nc3-c3ccccc3)o2)cc1,0.0,-6.7,1.2,39.9,x
Cc1oc(=O)c(NC(=O)c2ccc(Cl)cc2)cc1C(=O)c1ccccc1,0.1,17.2,-1.7,106.3*,23.3
CC(C)C12CN3CCN(CC(C3)/C1=N\NC(=O)Nc1ccccc1)C2,-0.4,-0.3,0.9,-17.9,x
CN(Cc1cnc2nc(N)nc(N)c2n1)c1ccc(C(=O)N[C@@H](CCC(=O)O)C(=O)O)cc1,x,x,x,-14.2,x
COc1ccc(-c2noc(CCCC(=O)N3CCOCC3)n2)cc1,0.6,14.4,1.8,4.0,x
CCCCc1c(C)c(C#N)c2[nH]c3ccccc3n2c1=O,-0.1,-11.0,-1.7,102.9*,55.9
O=C(CCCOc1ccc(Cl)cc1)Nc1cccc(C(=O)O)c1,0.0,5.7,0.5,-2.5,x
Cc1ccc(S(=O)(=O)C2CCOC2=O)cc1 (stereo unspecified),-0.4,6.9,-1.1,4.4,x
Cc1cc(C)c(COCc2cc(/C=N/O)c(C)cc2C)cc1/C=N/O,-0.2,11.3,-3.8,107.9*,61.5
SMILES,Hsp70 act,S1P4 antagonist,S1P4 ag,CHOP inh,CHOP inh conf
Nc1ccc(N2CCN(c3ccc(F)cc3)CC2)cc1,0.0,-1.1,0.6,-15.2,x
Cc1ccc(-n2c(SCC(=O)Nc3cc(C)on3)nc3c([nH]c4ccccc43)c2=O)cc1,-0.1,7.9,0.4,13.2,x
C=CCN1C(=O)C(CC(=O)Nc2ccc(OCC)cc2)N(Cc2ccccn2)C1=S (stereo unspecified),0.1,-18.9,-1.6,28.4,x
Cc1ccc(NC(=O)c2cc3ccccc3oc2=O)cc1S(=O)(=O)N(C)C,-0.2,-8.5,1.5,102.3*,110.5*
CCCCCCn1c(SCCC)nc2c1c(=O)[nH]c(=O)n2C,-0.3,10.2,-0.1,98.7*,80.8*
O=C(NCc1ccc(F)cc1)C1CCN(S(=O)(=O)N2CCCC2)CC1,-0.4,-7.8,2.4,8.0,x
CCn1c(SCC(=O)Nc2nc3ccccc3s2)nnc1-c1ccc(Br)cc1,-0.1,-10.6,1.4,12.1,x
CN(C)/C=C1\C(=O)ON=C1c1ccccc1,-0.1,-18.7,1.3,19.7,x
Oc1ccc(Br)cc1-c1cc(-c2ccc(Cl)cc2)n[nH]1,-0.2,16.5,0.2,104.4*,15.9
